Bioassay records deposited in PubChem by several laboratories.
Hits are enriched below; roughly 2.2% of the tested compounds scored in any of these assays.
IEC-6 tox: counter-screen for KLF5 inhibitors: cytotoxicity in IEC-6 cells | IEC-6 cytotoxicity, luminescence viability | inhibition, % at 5 µM | 290,000 compounds, 0.78% hits | AID 1825;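 further: 0% = plate median of test compound wells and 100% = cytotoxic reference compound wells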
APP transl inh: APP translation inhibition; inhibition, % at 2 µM; AID 1285; 190,000 compounds, 0.82% hits; SH-SY5Y APP 5'UTR-luciferase reporter, luminescence;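 active means inhibition above a set limit, derived from the sample mean plus 3 SD, cut at about 45% in these data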
Ba/F3 V617F tox: loss of viability in JAK2V617F-driven Ba/F3 cells | inhibition, % at 5.6 µM | AID 1446 | Ba/F3 EpoR-JAK2V617F viability, ATP luminescence | 220,000 compounds, 1.1% hits;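 active means inhibition above the campaign mean plus 3 SD over all tested compounds, cut at about 24% in these data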;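 further: cytokine-independent growth of Ba/F3 cells driven by EpoR plus mutant JAK2; 0% = DMSO-treated cells and 100% = JAK inhibitor I control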
aSyn 5UTR inh: 5' untranslated region of α-synuclein, MLPCN primary screen; alpha-synuclein 5'UTR reporter, inhibitor activity; inhibition, % (tested at 7.5 µM); 300,000 compounds, 0.82% hits; in the data active means inhibition above about 60%;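 further: H4 neuroglioblastoma cells stably carrying SNCA 5'UTR luciferase fusion; 0% = DMSO wells and 100% = positive control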
KLF5 inh: kruppel-like factor 5 inhibition. DLD-1 KLF5 promoter-luciferase reporter, luminescence. inhibition, % at 5 µM. 290,000 compounds, 0.23% hits;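 active means inhibition above a per-plate limit of that plate's mean compound inhibition plus 3 SD, cut at about 60% in these data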;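 further: 0% = DMSO wells and 100% = LY294002 at 200 µM; higher means less KLF5 promoter-driven luciferase light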
BaF3 tox: parental Ba/F3 viability inhibition as JAK2V617F counter-screen. inhibition, % at 5.6 µM. CellTiter-Glo ATP luminescence. 220,000 compounds, 1.1% hits;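 active means inhibition above a per-campaign cutoff, the mean inhibition of all tested compounds plus 3 SD, cut at about 27% in these data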;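 further: 0% = DMSO wells and 100% = JAK Inhibitor I control wells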
IEC-6 cytotox cf: confirmation of cytotoxic compounds in rat IEC-6 intestinal epithelial cells. shares compounds with IEC-6 tox. IEC-6 rat intestinal epithelial viability, luminescence. inhibition, % at 5 µM. 1,900 compounds, 63% hits;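 further: 0% = vehicle and 100% = reference cytotoxic drug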
An asterisk follows results filed as active. Unless noted, no stated cut-off is given here; in the data, active means inhibition above about 22%; inactive means the rest.

What do the screens show for `CCOc1ccc(Cl)cc1S(=O)(=O)N1CCC(C(=O)NCc2cccnc2)CC1`?
IEC-6 tox: -4.8; aSyn 5UTR inh: -3.8; KLF5 inh: -12.5

Results for C=CCN1C(=O)N/C(=C/c2ccc(N3CCOCC3)o2)C1=O ?
IEC-6 tox: 32.1*; APP transl inh: 88.5*; Ba/F3 V617F tox: 95.1*; aSyn 5UTR inh: -14.3; KLF5 inh: -4.4; BaF3 tox: 78.3*; IEC-6 cytotox cf: -0.2

Results for NNC(=O)c1cc2sccc2s1 ?
IEC-6 tox: 63.3*; Ba/F3 V617F tox: 80.5*; aSyn 5UTR inh: -79.5; KLF5 inh: 22.1; BaF3 tox: 77.8*; IEC-6 cytotox cf: 6.1

How did COc1ccc(OC)c(CCNC(=O)Cn2nc(C)c3c(C)n(-c4ccccc4)nc3c2=O)c1 do in these assays?
IEC-6 tox: -3.1; aSyn 5UTR inh: 4.1; KLF5 inh: -20.2

Results for CN(C)C(=O)c1nc2ccc(Cl)cn2c1CNCc1ccccc1OC(F)(F)F ?
IEC-6 tox: -5.2; APP transl inh: 0.9; Ba/F3 V617F tox: 0.5; aSyn 5UTR inh: -33.1; KLF5 inh: -18.5; BaF3 tox: 4.5

What do the screens show for `COCCn1c(C)cc(C(=O)COC(=O)c2cc3c(s2)CCC3)c1C`?
IEC-6 tox: -1.6; APP transl inh: -17.5; Ba/F3 V617F tox: -2.6; aSyn 5UTR inh: -78.4; KLF5 inh: 2.5; BaF3 tox: 4.0

How did O=C(CN(C(=O)c1csnn1)c1ccccc1F)NC1CCCCC1 do in these assays?
IEC-6 tox: 0.4; aSyn 5UTR inh: 0.0; KLF5 inh: -35.1

How did COc1ccc(S(=O)(=O)NCc2ccccn2)cc1NC(=O)c1ccccc1 do in these assays?
IEC-6 tox: 45.2*; aSyn 5UTR inh: -62.3; KLF5 inh: 47.5; IEC-6 cytotox cf: 45.1*

How did COC(=O)COc1ccc(/C=N/NC(=O)CN(c2ccccc2OC)S(=O)(=O)c2ccccc2)cc1 do in these assays?
IEC-6 tox: 49.0*; aSyn 5UTR inh: 20.1; KLF5 inh: -12.1; IEC-6 cytotox cf: -8.4

Results for Cc1c(NC(=O)COC(=O)C2=COCCO2)cccc1[N+](=O)[O-] ?
aSyn 5UTR inh: 4.0

How did NC(=S)N/N=C/c1ccc(C(F)(F)F)cc1 do in these assays?
IEC-6 tox: 39.2*; APP transl inh: -0.9; Ba/F3 V617F tox: 65.7*; aSyn 5UTR inh: -8.4; KLF5 inh: 19.2; BaF3 tox: 34.7*; IEC-6 cytotox cf: 18.3

How did COc1ccc(CCNc2ncnc3sc(C)cc23)cc1OC do in these assays?
IEC-6 tox: 26.6*; aSyn 5UTR inh: 77.4*; KLF5 inh: -38.4; IEC-6 cytotox cf: 26.6*

Results for Cn1cc([N+](=O)[O-])c(C(=O)Nc2nc(-c3ccc(Cl)cc3)cs2)n1 ?
IEC-6 tox: 36.6*; APP transl inh: 95.9*; Ba/F3 V617F tox: 4.5; aSyn 5UTR inh: 62.8*; KLF5 inh: 2.4; BaF3 tox: 28.3*; IEC-6 cytotox cf: 56.4*

Results for Cc1ccc(-c2[nH]c3ccccc3c2C(C[N+](=O)[O-])c2ccco2)cc1 (centres undefined) ?
IEC-6 tox: 24.8*; APP transl inh: -14.2; Ba/F3 V617F tox: 0.2; aSyn 5UTR inh: 27.0; KLF5 inh: 10.5; BaF3 tox: 3.3; IEC-6 cytotox cf: 9.7

What do the screens show for `COc1ccc(-n2c(-c3ccc(Br)cc3)c[n+]3c2CCc2ccccc2-3)cc1`?
IEC-6 tox: 14.6; APP transl inh: -2.4; Ba/F3 V617F tox: 87.7*; aSyn 5UTR inh: -91.0; KLF5 inh: -8.3; BaF3 tox: 77.8*

How did COc1cccc(C(=O)Nc2nnc(S(=O)(=O)N(C)Cc3ccc(F)cc3)s2)c1 do in these assays?
IEC-6 tox: -2.5; aSyn 5UTR inh: 15.0; KLF5 inh: -12.7

What do the screens show for `Fc1ccc(-c2csc(Nc3ccccn3)n2)cc1`?
IEC-6 tox: 32.3*; aSyn 5UTR inh: -77.0; KLF5 inh: -278.4; IEC-6 cytotox cf: 10.0

Results for Clc1cccc(Cl)c1/C=N/Nc1c(Cl)cncc1Cl ?
IEC-6 tox: 57.7*; Ba/F3 V617F tox: 79.3*; aSyn 5UTR inh: -30.0; KLF5 inh: 9.1; BaF3 tox: 60.6*; IEC-6 cytotox cf: 54.2*

How did COc1cc2ncnc(NCc3ccccc3)c2cc1OC do in these assays?
IEC-6 tox: 26.2*; APP transl inh: -2.4; Ba/F3 V617F tox: 1.1; aSyn 5UTR inh: 14.5; KLF5 inh: 6.2; BaF3 tox: 5.2; IEC-6 cytotox cf: 30.1*

Results for COc1ccccc1NC(=O)Nc1nc(CC(=O)N2CCN(c3ccccc3OC)CC2)cs1 ?
aSyn 5UTR inh: 6.5

How did Oc1ccccc1/C=N/Nc1ccccc1 do in these assays?
IEC-6 tox: 0.6; APP transl inh: -37.7; Ba/F3 V617F tox: 0.3; aSyn 5UTR inh: -133.2; KLF5 inh: -6.0; BaF3 tox: 3.9

How did COc1ccc(S(=O)(=O)N2CCOc3ccccc32)cc1 do in these assays?
IEC-6 tox: 60.2*; aSyn 5UTR inh: 7.4; KLF5 inh: 51.7; IEC-6 cytotox cf: 37.3*

Results for CCOC(=O)COc1cc(OCC(=O)OCC)c2c3c(c(=O)oc2c1)CCCC3 ?
IEC-6 tox: 6.9; aSyn 5UTR inh: -31.5; KLF5 inh: 3.7

Results for C=CCn1cn[nH]c1=S ?
IEC-6 tox: 0.9; APP transl inh: -15.4; Ba/F3 V617F tox: -0.5; aSyn 5UTR inh: -19.0; KLF5 inh: -16.2; BaF3 tox: 1.6

How did CC1=Nc2cc(C(=O)NCCN3CCOCC3)ccc2Sc2c(C)ccc(C)c21 do in these assays?
IEC-6 tox: 33.1*; aSyn 5UTR inh: 50.0; KLF5 inh: 14.4; IEC-6 cytotox cf: 32.3*

How did CN1c2ccccc2C(C)(C)C12C=Nc1c(cc(N3CCOCC3)c3ccccc13)O2 (centres undefined) do in these assays?
IEC-6 tox: -3.2; APP transl inh: 3.6; Ba/F3 V617F tox: 7.8; aSyn 5UTR inh: 28.6; KLF5 inh: 0.9; BaF3 tox: 6.4

Results for COc1ccc2[nH]c(C)c(-c3csc(N)n3)c2c1 ?
IEC-6 tox: 1.9; aSyn 5UTR inh: 1.7; KLF5 inh: -17.0

What do the screens show for `Cn1cccc1/C=C1\SC(=Nc2ccc(O)cc2)NC1=O`?
IEC-6 tox: 89.6*; Ba/F3 V617F tox: 89.0*; aSyn 5UTR inh: -47.1; KLF5 inh: 46.3; BaF3 tox: 86.7*; IEC-6 cytotox cf: 66.3*

How did CC(Nc1ncnc2sccc12)c1ccccc1 (centres undefined) do in these assays?
IEC-6 tox: 29.0*; aSyn 5UTR inh: 45.3; KLF5 inh: -7.9; IEC-6 cytotox cf: 26.9*
